Tau fluor cs: counter-screen for tau fibril formation inhibitors. 280,000 compounds, 0.93% hits. tau K18 P301L Alexa594 fluorescence, heparin fibrillization. AID 1463. Potency, µM (series often up to 57.7 µM), for the others: at the highest dose activity change, negative = decrease; further: nearly all actives have a fitted effect of over 55% in size
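Human K18 P301L tau (15 uM unlabeled plus 0.24 uM Alexa 594-labeled, final) in 100 mM sodium acetate pH 7 was mixed with compound and 20 uM heparin and incubated 6 hr at 37 C.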
VDR inhibitor: vitamin D3 receptor (human) inhibition | 400,000 compounds, 0.93% hits | VDR-SRC2-3 peptide fluorescence polarization, 2 h | Potency, µM, inactives show max response, negative = inhibition, usual class: inhibitors
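Two reagent solutions held at 4 deg C in the dark were dispensed, compounds pinned at 23 nl, and the mixture incubated 2 h at room temperature. Read-out: fluorescence polarization of VDR–SRC2-3 peptide binding.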
Tau fibril FP: blocks human tau fibril formation measured by polarization; K18 P301L tau heparin fibrillization, Alexa594 FP, 6 h; Potency, µM (doses to about 57.7 µM), inactives show at the highest dose activity, negative = inhibition, usual class: inhibitors; 280,000 compounds, 0.39% hits; AID 1468; further: nearly all actives have a fitted effect of over 55% in size
Target sequence (P10636 561-689 P618L limits assumed): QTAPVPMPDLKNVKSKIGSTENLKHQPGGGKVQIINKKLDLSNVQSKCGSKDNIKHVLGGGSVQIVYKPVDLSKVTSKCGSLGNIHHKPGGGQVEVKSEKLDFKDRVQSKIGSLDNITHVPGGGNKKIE
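Read-out: fluorescence polarization of Alexa 594-labeled tau (0.24 uM), 555 nm excitation, 632 nm emission. Mixtures held 15 uM unlabeled K18 P301L, compound and 20 uM heparin, pH 7 acetate buffer, incubated 6 hr at 37 C.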
Tau fibril ThT: blocks human tau fibril formation measured by thioflavin T. Potency, µM (doses to about 57.4 µM), for inactives: top-dose activity, negative = inhibition, usual class: inhibitors. AID 1460. recombinant tau K18 P301L, heparin-induced fibrillization, ThT fluorescence. 270,000 compounds, 2.1% hits. P10636; further: nearly all actives have a fitted effect of over 55% in size
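ThT emission at 510 nm, taken 1 hr after adding 30 uM dye, quantifies aggregates formed when 20 uM heparin acts on human tau K18 P301L for 6 hr at 37 C.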
Sfp PPTase inh: blocks B. subtilis Sfp PPTase activity. Q9F4F7. Biochemical Sfp PPTase activity, qHTS. Potency, µM, for inactives: largest response in the series, negative = inhibition, actives largely listed as inhibitors. 310,000 compounds, 3.5% hits. AID 1490;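 further: the enzyme is Sfp with the accession as filed and its product quenches rhodamine fluorescence; 0% = enzyme reaction without inhibitor and -100% = no enzyme wells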
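Compounds were incubated with enzyme (final 15 nM) for 15 min at room temperature before substrate addition started the reaction. Fluorescence at 525 nm excitation, 598 nm emission was recorded immediately and after 30 minutes.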
PLK1 PBD block: inhibitors of human PLK1 polo-box domain binding | P53350 | Potency, µM, for inactives: max response, negative = inhibition, hits mostly inhibitors | Plk1 PBD binding of FITC phosphopeptide, fluorescence polarization | 360,000 compounds, 2.8% hits | AID 720504; further: series mostly up to about 57 µM; nearly all actives have a fitted effect of over 65% in size
Target sequence (P53350 whole entry, looked up, the tested form may be a part): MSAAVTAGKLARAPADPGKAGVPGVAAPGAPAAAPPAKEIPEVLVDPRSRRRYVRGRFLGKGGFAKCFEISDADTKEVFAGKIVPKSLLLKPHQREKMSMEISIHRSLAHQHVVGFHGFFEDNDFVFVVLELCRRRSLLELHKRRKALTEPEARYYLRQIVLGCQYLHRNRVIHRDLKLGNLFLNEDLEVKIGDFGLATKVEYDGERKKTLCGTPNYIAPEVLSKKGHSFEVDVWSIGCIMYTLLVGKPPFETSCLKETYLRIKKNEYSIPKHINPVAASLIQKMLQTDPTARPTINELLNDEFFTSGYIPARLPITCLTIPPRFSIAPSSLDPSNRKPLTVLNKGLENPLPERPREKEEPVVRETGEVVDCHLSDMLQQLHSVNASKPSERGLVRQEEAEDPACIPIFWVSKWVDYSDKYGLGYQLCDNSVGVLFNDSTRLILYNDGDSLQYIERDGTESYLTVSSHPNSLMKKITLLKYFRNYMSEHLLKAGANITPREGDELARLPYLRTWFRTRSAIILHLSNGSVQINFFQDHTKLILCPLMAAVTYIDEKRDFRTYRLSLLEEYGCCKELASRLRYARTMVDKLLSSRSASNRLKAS
Active calls of the source: *; ! = not active in a repeat; [ ] = another dose, or the depositor's remark. Hits are enriched below; roughly 6% of the tested compounds scored in any of these assays. The call rests on the fitted dose curve; in most records, active means well fitted curve in the direction sought with a large enough effect; inconclusive means small, poorly fitted or top-dose-only effect, or another doubt; inactive means no such curve, though single readings can be large; an effect the other way counts as inactive or inconclusive. Unless noted, on the % scale 0 is the no-effect control and ±100 the full control effect; potency means the concentration at half of the fitted maximal effect.

What do the screens show for `Fc1cccc(Cl)c1/C=N/n1c(-c2cccnc2)n[nH]c1=S`?
Tau fluor cs: -1%; VDR inhibitor: -18%; Tau fibril FP: -1%; Tau fibril ThT: -5%; Sfp PPTase inh: 12%; PLK1 PBD block: 17µM*

What do the screens show for `O=c1[nH]cnc2c1sc1nc(-c3ccccc3)c3c(c12)CCCC3`?
Tau fluor cs: -11%; VDR inhibitor: -7%; Tau fibril FP: -3%; Tau fibril ThT: -12%; Sfp PPTase inh: -6%; PLK1 PBD block: 0%

What do the screens show for `CC1=C(C(=O)c2ccccc2)C(c2ccc(O)cc2)NC(=S)N1` (centres undefined)?
Tau fluor cs: -1%; VDR inhibitor: -10%; Tau fibril FP: -2%; Tau fibril ThT: -3%; Sfp PPTase inh: -9%; PLK1 PBD block: -3%

What do the screens show for `CN1CCN(C(=S)c2ccc(-c3cccc([N+](=O)[O-])c3)o2)CC1`?
Tau fluor cs: inconclusive; VDR inhibitor: inconclusive; Tau fibril FP: -7%; Tau fibril ThT: inconclusive; Sfp PPTase inh: -16%; PLK1 PBD block: -22%

What do the screens show for `COCCNC(=O)CSc1nnc(NC(=O)C2CC(=O)N(c3ccccc3OC)C2)s1` (centres undefined)?
VDR inhibitor: -14%; Sfp PPTase inh: 50µM*; PLK1 PBD block: inconclusive

How did CCOC(=O)c1cc2c(=Cc3ccc(N(C)C)cc3)c3ccccc3n2[n+]1C do in these assays?
VDR inhibitor: inconclusive; PLK1 PBD block: 13µM*

What do the screens show for `COc1ccc(NC(=O)Nc2cnccn2)c(OC)c1`?
VDR inhibitor: 17%; Sfp PPTase inh: -1%; PLK1 PBD block: 2%

How did Cc1ccc(C(=O)NNc2c3ccccc3nc3ccccc23)cc1 do in these assays?
Tau fluor cs: 11µM*[quencher]; VDR inhibitor: 2%; Tau fibril FP: inconclusive; Tau fibril ThT: 3.2µM*; Sfp PPTase inh: 25µM*; PLK1 PBD block: -4%

How did O=C(CCCCl)Nc1c2c(nn1-c1ccccc1)CSC2 do in these assays?
VDR inhibitor: 0%; Sfp PPTase inh: -2%; PLK1 PBD block: -10%

Results for O=C(NCc1ccccc1)c1ccc(/C=N/O)nc1 ?
Tau fluor cs: 7%; VDR inhibitor: 0%; Tau fibril FP: 3%; Tau fibril ThT: 0%; Sfp PPTase inh: -19%; PLK1 PBD block: -1%

What do the screens show for `N#Cc1c(/N=C/c2cc3ccccc3s2)sc2c1CCC2`?
Tau fluor cs: -7%; VDR inhibitor: 8%; Tau fibril FP: -1%; Tau fibril ThT: 1.3µM*; Sfp PPTase inh: -28%; PLK1 PBD block: -21%

How did COc1ccc(Cn2c(=O)c3oc4ccccc4c3n(Cc3ccccc3)c2=O)cc1 do in these assays?
Tau fluor cs: -10%; VDR inhibitor: 17%; Tau fibril FP: -7%; Tau fibril ThT: 8%

How did CC(=O)N[C@@H](CS)C(=O)O do in these assays?
Tau fluor cs: -13%; VDR inhibitor: -14%; Tau fibril FP: -10%; Tau fibril ThT: inconclusive; Sfp PPTase inh: 35µM*!; PLK1 PBD block: -21%

How did CCOC(=O)c1c(C)[nH]c(N=Nc2ccc(C)cc2C)c1C do in these assays?
Tau fluor cs: inconclusive; VDR inhibitor: 0%; Tau fibril FP: 13%; Tau fibril ThT: 6.3µM*; Sfp PPTase inh: inconclusive; PLK1 PBD block: -10%

How did Oc1cccc2c(NC(=S)Nc3ccc(OC(F)F)cc3)cccc12 do in these assays?
Tau fluor cs: 16µM*[quencher]; VDR inhibitor: -6%; Tau fibril FP: inconclusive; Tau fibril ThT: 11µM*; Sfp PPTase inh: 56µM*; PLK1 PBD block: 0%

What do the screens show for `CCOC(=O)c1csc(N)c1-c1ccc([N+](=O)[O-])cc1`?
Tau fluor cs: inconclusive; VDR inhibitor: inconclusive; Tau fibril FP: -10%; Sfp PPTase inh: 50µM*; PLK1 PBD block: inconclusive

What do the screens show for `CCCCCc1ccc(OCCCC[n+]2ccccc2)c(CCCCC)c1`?
Tau fluor cs: 6%; VDR inhibitor: 18%; Tau fibril FP: 4%; Tau fibril ThT: -16%; Sfp PPTase inh: 35µM*; PLK1 PBD block: -9%

How did N=C1/C(=C\c2ccc(OCc3ccccc3)cc2)C(=O)N=C2SC(N3CCCC3)=NN12 do in these assays?
Tau fluor cs: inconclusive; Tau fibril FP: -8%; Tau fibril ThT: 4µM*; Sfp PPTase inh: 7%

Results for O=[N+]([O-])c1cc(/C=N/NC(=S)Nc2ccccc2Cl)ccc1Cl ?
Tau fluor cs: inconclusive; VDR inhibitor: inconclusive; Tau fibril FP: inconclusive; Tau fibril ThT: inconclusive; Sfp PPTase inh: 17%; PLK1 PBD block: 6%

Results for COC(=O)Cc1ccc(NC(=O)c2ccc3c(c2)C(=O)N(Cc2ccco2)C3=O)cc1 ?
VDR inhibitor: -11%; Sfp PPTase inh: 10%; PLK1 PBD block: -4%

How did Cc1csc(Nc2ccc(C(=O)O)cc2)n1 do in these assays?
Tau fluor cs: -4%; VDR inhibitor: 3%; Tau fibril FP: -1%; Tau fibril ThT: -3%; Sfp PPTase inh: 10%; PLK1 PBD block: 4%

How did C=CCn1c(=S)[nH]c2scc(-c3cccs3)c2c1=O do in these assays?
Tau fluor cs: -18%; VDR inhibitor: -7%; Tau fibril FP: 4%; Tau fibril ThT: inconclusive; Sfp PPTase inh: 11%; PLK1 PBD block: -11%

Results for COc1cccc(/C=C/C(=O)OCC(=O)c2c[nH]c3ccccc23)c1 ?
VDR inhibitor: 3%; PLK1 PBD block: 1%

Results for O=C(O)COc1ccccc1/C=N/NC(=O)C(O)c1ccccc1 (centres undefined) ?
VDR inhibitor: -9%; Sfp PPTase inh: -3%; PLK1 PBD block: -10%

What do the screens show for `N#C/C(=C\c1ccc(F)c(Cl)c1)S(=O)(=O)c1ccccn1`?
Tau fluor cs: -2%; VDR inhibitor: 6%; Tau fibril FP: 1%; Tau fibril ThT: -4%; Sfp PPTase inh: 12%; PLK1 PBD block: 12µM*

What do the screens show for `O=C(Nc1ccc(N2CCCC2)c(Cl)c1)c1ccc([N+](=O)[O-])o1`?
Tau fluor cs: 14µM*[quencher]; VDR inhibitor: 4%; Tau fibril FP: -3%; Tau fibril ThT: 8.9µM*; Sfp PPTase inh: -5%; PLK1 PBD block: -3%

Results for C=CCC(NCc1ccccc1)c1ccc(C)o1 (centres undefined) ?
VDR inhibitor: -23%; PLK1 PBD block: 11µM*

High-throughput results (PubChem BioAssay)
